Compounds with a hit are over-represented: about 21% of the library has one in this group of screens.
ELG1 repair inh: inhibitors of ELG1-dependent DNA repair in HEK293T cells | actives 2.3% (n = 330,000) | HEK293T ELG1-luciferase reporter, luminescence, 16 h; DNA damage induced by 5-fluorouridine | Potency, µM (doses to about 46.1 µM), usual class: inhibitors; further: nearly all actives have a fitted effect of over 55% in size
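5-Fluorouridine DNA damage + compound/DMSO, 2,000 cells/well, 16 h, 37 °C/5% CO2. ONE-Glo, 30 min RT, luminescence. Readout = decrease in reporter signal.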
DT40 TDP1 no CPT: qHTS for Inhibitors of human tyrosyl-DNA phosphodiesterase 1 (TDP1): qHTS in cells in absence of CPT; DT40 Tdp1-/- hTDP1 cells, no CPT, ATP luminescence, 48 h; Potency, µM (titrated, usually from 46.2 µM), hits mostly inhibitors; actives 15% (n = 420,000); further: nearly all actives have a fitted effect of over 55% in size
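A cellular qHTS used chicken DT40 cells lacking endogenous Tdp1 but carrying stably transfected human TDP1. Compounds were applied without camptothecin, and cell growth kinetics were judged by ATP-dependent luminescence after ≥48 hr.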
RORgamma inh: blocks mouse ROR gamma transcriptional activity. Drosophila S2 Gal4-RORgamma UAS-luciferase reporter, 20 h. P51450. AID 2551. actives 5.4% (n = 310,000). Potency, µM (highest dose often 53.6 µM), hits mostly inhibitors; further: nearly all actives have a fitted effect of over 60% in size
Target sequence (P51450 whole entry, looked up, the tested form may be a part): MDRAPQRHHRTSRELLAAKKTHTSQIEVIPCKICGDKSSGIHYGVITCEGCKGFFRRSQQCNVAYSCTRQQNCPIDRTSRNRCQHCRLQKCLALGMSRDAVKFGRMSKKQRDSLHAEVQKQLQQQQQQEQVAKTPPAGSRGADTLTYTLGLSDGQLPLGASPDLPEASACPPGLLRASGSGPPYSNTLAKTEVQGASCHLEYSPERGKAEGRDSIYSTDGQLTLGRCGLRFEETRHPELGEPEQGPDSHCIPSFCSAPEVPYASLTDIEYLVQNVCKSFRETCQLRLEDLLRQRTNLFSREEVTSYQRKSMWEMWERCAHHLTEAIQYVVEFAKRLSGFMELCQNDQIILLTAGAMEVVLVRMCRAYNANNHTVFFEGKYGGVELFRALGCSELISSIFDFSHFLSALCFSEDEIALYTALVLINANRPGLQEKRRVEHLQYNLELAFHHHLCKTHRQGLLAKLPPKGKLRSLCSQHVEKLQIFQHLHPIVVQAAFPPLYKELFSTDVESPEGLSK
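Drosophila Schneider cells stably carrying a metallothionein-driven Gal4 DBD–ROR gamma fusion and a UAS-Photinus luciferase reporter were exposed to compound for 1 hr, then induced with copper sulfate (700 uM final) for 20 hr at ambient temperature before luminescence reading.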
VP16 counter: Gal4-VP16 reporter inhibition counter-screen | AID 2546 | Drosophila S2 Gal4-VP16 UAS-luciferase, luminescence, 20 h | Potency, µM (highest dose often 53.6 µM), actives largely listed as inhibitors | actives 3.5% (n = 310,000);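 further: Gal4-VP16 expression switched on by copper sulfate through the metallothionein promoter; nearly all actives have a fitted effect of over 50% in size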
TDP1 cell CPT: growth inhibition of DT40 Tdp1-/-;hTDP1 cells with camptothecin (screen for TDP1 inhibitors). chicken DT40 Tdp1-/-;hTDP1 cells + 20 nM CPT, ATP luminescence, 48 h. actives 12% (n = 420,000). Potency, µM (titrated, usually from 46.2 µM), actives largely listed as inhibitors. AID 686979; further: nearly all actives have a fitted effect of over 55% in size
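Chicken DT40 Tdp1-/- cells stably complemented with human TDP1 were seeded at 400 cells/well in medium containing 20 nM camptothecin, exposed to pin-transferred compounds, and grown at 37 °C for at least 48 hr. Viability was read as ATP luminescence.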
IL-1B inflam inh: inflammasome signaling inhibition, IL-1 beta readout | THP-1 LPS/ATP IL-1B secretion, AlphaLISA, 16 h; hits give low values | activity change, % at 57.5 µM | actives 4.7% (n = 360,000); in the data active means activity change below about -50%; inconclusive means mostly about -30% to -49%
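THP-1 cells pretreated 1 hr with compounds (up to 57.5 uM final), then stimulated with LPS (250 ng/mL final) plus ATP (1.25 mM final); secreted IL-1B measured by AlphaLISA after 16 hr, decreased signal indicating inhibition.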
A number is an active result; - = inactive; ? = inconclusive; . = no result shown; + = active, no number; [ ] = dose if it differs, or a comment. Unless noted, the call rests on the fitted dose curve; in most records, active means well fitted curve in the direction sought with a large enough effect; inconclusive means small, poorly fitted or top-dose-only effect, or another doubt; inactive means no such curve, though single readings can be large; an effect the other way counts as inactive or inconclusive.

SMILES | ELG1 repair inh | DT40 TDP1 no CPT | RORgamma inh | VP16 counter | TDP1 cell CPT | IL-1B inflam inh
COc1ccc(N(C(=O)c2ccc(OC)c(OC)c2)S(=O)(=O)c2ccc(Cl)cc2)cc1 | . | 21µM | . | . | 26µM | .
Cc1cccc(S(=O)(=O)NC(=O)C2(C)CCN2C(=O)c2ccccc2CCc2ccccc2)c1 (stereo not drawn) | . | + | . | . | ? | -
S=c1[nH]nc(Cc2ccccc2)n1Cc1ccco1 | ? | - | 14µM | 13µM | - | -
C(=Cc1c[nH]c2ccccc12)c1ccc2ccccc2n1 | . | ? | . | . | ? | -
CCOC(=O)N1CCC(NS(=O)(=O)c2ccc3c(c2)OCC(=O)N3)CC1 | - | - | - | - | ? | -
CN(C)c1ccc(C=O)c(O)c1 | . | - | . | . | - | .
CC(=O)c1ccc(N2CCN(c3ncnc4c3cnn4C)CC2)cc1 | . | 8.2µM | . | . | ? | .
COc1ccc(N=C2S/C(=C\c3ccco3)C(=O)N2CC(C)C)cc1 | - | - | - | - | - | -
COc1ccc(NC(=O)CN2C(=O)COc3ccc(S(=O)(=O)NC4CCCC4)cc32)cc1OC | . | - | . | . | - | .
CCOC(=O)[C@]12CCC=C1N(Cc1ccccc1)C(=O)[C@H](CC(=O)NCc1ccc(C)o1)C2 | . | - | . | . | - | -
CCOc1ccccc1CNC(=O)CN1C(=O)CCc2cc(S(=O)(=O)N3CCCCC3)ccc21 | . | 21µM | . | . | ? | .
CCOC(=O)[C@]12CCC=C1N(Cc1ccc3c(c1)OCO3)C(=O)[C@H](CC(=O)NCc1ccccc1)C2 | . | ? | . | . | ? | -
COc1ccc(-c2csc(NC(=O)c3ccc(S(=O)(=O)N4CCc5ccccc5C4)cc3)n2)cc1 | ? | ? | - | - | - | -
CCOc1ccccc1C(=O)Nc1c(C(=O)Nc2ccc(F)cc2)oc2ccccc12 | . | 2.3µM | . | . | 4.1µM | .
Cc1cc2oc(C(=O)Nc3ccc(S(=O)(=O)N(C)c4ccccc4)cc3)cc(=O)c2cc1C | . | - | . | . | - | .
COc1ccc(/C=N\NC(=O)c2ccccc2OC)cc1COc1ccccc1C | ? | ? | ? | - | 16µM | -
CCN(CC)CC(=O)N1CCCC(N2CCN(c3cccc(C(F)(F)F)c3)CC2)C1 (stereo not drawn) | - | ? | - | - | ? | -
O=C(NCCCn1ccnc1)C(=O)Nc1ccccc1 | ? | ? | - | - | 16.4µM | -
CCOc1ccc(NS(=O)(=O)c2ccc(C(=O)NNC(=O)c3ccccc3O)cc2)cc1 | - | ? | . | . | ? | -
CCOC(=O)Nc1ccccc1C(=O)Nc1cc(C)cc(C)c1 | ? | - | - | - | - | -
Cc1cc(C(=O)OCc2nnc(-c3ccccc3)o2)c(C)n1-c1ccccc1 | ? | 21µM | ? | - | 18µM | -
COC(=O)CCC(=O)c1oc2ccc(Br)cc2c1N | ? | 25.9µM | - | - | ? | -
O=c1[nH]c2ccccc2c2ccccc12 | ? | ? | - | - | ? | -
Cc1ccc2oc(C(=O)Nc3c(C(=O)Nc4ccccc4)oc4ccccc34)cc(=O)c2c1 | . | - | . | . | - | .
Cc1ccc(-c2cc(C(=O)N/N=C/c3ccoc3)c3ccccc3n2)cc1 | - | ? | 7.1µM | 10µM | ? | -
SMILES | ELG1 repair inh | DT40 TDP1 no CPT | RORgamma inh | VP16 counter | TDP1 cell CPT | IL-1B inflam inh
COc1ccc(NC(=O)CN2CCC(C(=O)c3ccc(C)cc3)CC2)c(OC)c1 | ? | ? | ? | - | ? | -
CCOc1ccc2nc(N3CCC(C(=O)NCCCN4CCOCC4)CC3)sc2c1 | ? | ? | - | - | - | -66
O=C(CN1C(=O)/C(=C/c2ccccc2F)SC1=S)NC1C=CS(=O)(=O)C1 (stereo not drawn) | - | - | - | - | - | -50
CC1(C(=O)NCc2cccs2)Cc2c(-c3cccc(C(F)(F)F)c3)ccnc2O1 (stereo not drawn) | . | 2.91µM | . | . | 3.26µM | -
Cc1ccc(C(=O)N2CCN(c3ccc(NC(=O)Cc4ccccc4)cc3)CC2)cc1 | ? | ? | - | - | ? | ?
Cc1oc2ncn(CC(C)C)c(=O)c2c1C(=O)NCCCN(C)Cc1ccccc1 | . | - | . | . | - | .
COc1ccc2c(C#CCCO)c(-c3ccc(S(C)(=O)=O)cc3)sc2c1 | - | ? | . | . | ? | -
CN(C)CCCN(C(=O)c1ccc(S(=O)(=O)N2CCc3ccccc3C2)cc1)c1nc2c(F)cc(F)cc2s1 | - | ? | . | . | ? | ?
C[C@H](/C=C/[C@H](C)C(C)(C)O)[C@H]1CC[C@H]2/C(=C/C=C3C[C@@H](O)C[C@H](O)C3)CCC[C@]12C | . | - | . | . | - | .
Cc1nn(C(C)C(=O)N/N=C/c2ccc(N(C)C)cc2)c(C)c1[N+](=O)[O-] (stereo not drawn) | - | - | - | - | - | -
Cc1ccc(-n2c(=O)[nH]c3cc(C(=O)NCc4ccccc4)ccc3c2=O)cc1 | . | - | . | . | - | .
CC1C(=O)CC2C3(C)CCC2(C(C)C(=O)O)C(=O)C13 (stereo not drawn) | . | - | - | - | - | .
COc1cccc(NC(=O)C2(C)CCN2C(=O)Cc2ccc(C(C)C)cc2)c1 (stereo not drawn) | . | ? | . | . | 18µM | -
COc1cc2c(NC3CCN(C)CC3)nc(N3CCCN(C)CC3)nc2cc1OCCCN1CCOCC1 | . | 11µM | . | . | 7.9µM | .
CCCCCCCCN1C(=O)[C@H](CC(=O)NCc2ccc(C)o2)C[C@@]2(C(=O)OCC)CCC=C12 | . | 16.4µM | . | . | ? | .
COc1ccc(CN2C(=O)/C(=C/c3ccncc3)SC2=S)cc1 | ? | 9.2µM | ? | ? | 23µM | -82
COC(=O)CCc1sc(NC2CCCCC2)nc1-c1ccc(OC)cc1 | ? | 18µM | - | ? | 21µM | -
O=C(NCc1ccccc1)C(=O)NCC(c1cccs1)S(=O)(=O)c1cccs1 (stereo not drawn) | . | - | . | . | - | .
CC(=O)Cc1cc(O)c2ccccc2c1OC(=O)c1ccc(Br)cc1 | ? | 21µM | - | - | 21µM | -
CCOc1cccc(C(=O)Nc2ccc(NC(=O)c3ccc(Br)cc3)cc2)c1 | . | - | . | . | - | .
O=C(OCc1cn([C@H]2CN(Cc3cccs3)[C@@H](c3ccccc3)C[C@@H]2O)nn1)c1ccccc1 | . | 21µM | . | . | 18µM | -
N#C/C(=C/c1ccc(N2CCOCC2)o1)C(=O)NC1CCCCC1 | - | ? | - | ? | ? | -
COc1cc(/C=C2\SC(=Nc3ccc(N4CCOCC4)cc3)N(C)C2=O)ccc1OC(C)C(=O)O (stereo not drawn) | - | - | ? | - | - | -
CCN(CC(=O)Nc1cccc(OC)c1)C(=O)c1cnc(Cl)c(Cl)c1 | - | ? | - | - | - | -83.1
Cn1c(=O)c2cc(NC(=O)Cc3ccccc3F)ccc2n1C/C=C/c1ccccc1 | . | ? | . | . | ? | -
O=C(Nc1ccc(F)cc1)Nc1nnc(COc2ccccc2F)s1 | ? | 16.4µM | - | - | 14.6µM | -166.0
CN(C)CCCN(C(=O)/C=C/c1cccs1)c1nc2ccc(F)cc2s1 | - | 4.61µM | ? | ? | 2.59µM | -104.2
CCc1ccc(S(=O)(=O)N2CCCC(N3CCN(c4ccc(OC)cc4)CC3)C2)cc1 (stereo not drawn) | - | ? | ? | ? | ? | -
